# Reference: PubChem BioAssay (NCI)
# This is part of a sample that, as a whole, favours compounds with a hit. Of some 83,000 tested, about 20% had one in any assay.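 In brief: 96-well plates, 48 h treatment, single concentration, percent growth endpoint.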 Unmarked numbers belong to inactive results. Active and inactive are the calls of the source. The calls were made as follows: active = growth percent below 10; inactive = the rest.
# Tests used:
# Test in all cases: NCI-60 one-dose screen, 48 h (100 = growth as untreated, 0 = no growth, -100 = all killed)
# [1] = system: EKVX NSCLC; settings: 10 µM unless noted
# [2] = system: SN12C renal; settings: 10 µM unless noted
# [3] = system: UO-31 renal; settings: 10 µM unless noted
# [4] = system: TK-10 renal; settings: 10 µM unless noted
# [5] = system: ACHN renal; settings: 10 µM unless noted
# [6] = system: CAKI-1 renal; settings: 10 µM unless noted
# [7] = system: A498 renal; settings: 10 µM unless noted
# [8] = system: CCRF-CEM leukemia; settings: 10 µM unless noted
# [9] = system: MOLT-4 leukemia; settings: 10 µM unless noted
# [10] = system: SR leukemia; settings: 10 µM unless noted
# [11] = system: RPMI-8226 leukemia; settings: 10 µM unless noted
# [12] = system: OVCAR-8 ovarian; settings: 10 µM unless noted
# [13] = system: OVCAR-5 ovarian; settings: 10 µM unless noted
# [14] = system: SK-OV-3 ovarian; settings: 10 µM unless noted
# [15] = system: IGROV1 ovarian; settings: 10 µM unless noted
# [16] = system: OVCAR-3 ovarian; settings: 10 µM unless noted
# [17] = system: HS 578T breast; settings: 10 µM unless noted
# [18] = system: NCI/ADR-RES ovarian; settings: 10 µM unless noted
# [19] = system: OVCAR-4 ovarian; settings: 10 µM
SMILES,growth [1],growth [2],growth [3],growth [4],growth [5],growth [6],growth [7],growth [8],growth [9],growth [10],growth [11],growth [12],growth [13],growth [14],growth [15],growth [16],growth [17],growth [18],growth [19]
O=C(Nc1cccc2cccnc12)c1cc(C(=O)c2ccc(Cl)cc2)n2ccc(-c3ccncc3)cc12,107%,101%,81.4%,108%,99.7%,83.4%,90.5%,115%,129%,125%,103%,97.8%,98.9%,92.1%,89.1%,111%,89.6%,105%,
C=C(C)[C@@H]1CC[C@]2(C(=O)NCCNCCNC(=O)OC(C)(C)C)CC[C@]3(C)[C@H](CC[C@@H]4[C@@]5(C)CCC(=O)C(C)(C)[C@@H]5CC[C@]43C)[C@@H]12,53.5% [100 µM],39.9% [100 µM],17.4% [100 µM],54% [100 µM],23.5% [100 µM],18.6% [100 µM],58.7% [100 µM],14.9% [100 µM],11.7% [100 µM],52.4% [100 µM],22.2% [100 µM],44.4% [100 µM],60.4% [100 µM],49.8% [100 µM],34.7% [100 µM],32.3% [100 µM],37.8% [100 µM],52.2% [100 µM],
C[C@]12CCc3nc(Nc4ccccc4)sc3C1=CC[C@@H]1[C@@H]2CC[C@]2(C)/C(=N/NC(N)=S)CC[C@@H]12,78.2%,49.2%,60%,38.3%,31.6%,49.6%,48%,18.7%,8.01% (active),13.1%,-1.05% (active),56.9%,91.5%,,69.1%,-21.2% (active),55.9%,53.6%,35.9%
Cn1cc(-c2noc(-c3cn(C)c4ncc(F)cc34)n2)c2cc(Cl)ccc21,47.1%,40.8%,53.3%,28%,10.2%,,69.2%,99.7%,78.2%,34.5%,67%,48.7%,61.9%,87.8%,51.7%,19.7%,47%,67.9%,-50.6% (active)
COc1ccc(NC(=O)Nc2ccc(-c3cccnc3)cc2N2CCC(CO)CC2)cc1,60%,70.9%,97.8%,47.1%,97.3%,64.1%,9.13% (active),95.4%,93.2%,95.2%,54.4%,79.1%,49.6%,71.7%,110%,40.2%,62.6%,64.4%,73.8%
O=S(=O)(NCCCNc1nccc(-c2c(-c3cccc(F)c3)nc3occn23)n1)c1cccc2ccccc12,47.3%,43.3%,17.6%,55.6%,29.5%,20.5%,28.9%,25.9%,5.16% (active),50.7%,28.2%,42.1%,66.7%,55.6%,14.4%,56.3%,23.4%,48.2%,34.6%
Cc1ccc(-c2cc(-c3ccc(C)cc3)nc(NCCNc3ccnc4cc(Cl)ccc34)n2)cc1,,,-68.5% (active),-49.2% (active),-87.5% (active),-47.8% (active),68.4%,,-29.6% (active),2.87% (active),-22% (active),-53.4% (active),-34.9% (active),,-66.2% (active),-80.3% (active),-46.7% (active),-63.1% (active),-31.4% (active)
O=c1[nH]cnc2c1ccn2C1OC(CO)C(O)C1O (stereo not given),79%,,37.9%,52.7%,27.8%,37.2%,57.5%,64.1%,53.6%,58.1%,58%,31.4%,76.6%,39.3%,48.7%,64.7%,74.6%,31.1%,24.5%
CCCCCCCCCCCCCCCCCCNC(=S)N/N=C/c1ccc(OC)c(OC)c1,92.9%,93.4%,77.1%,104%,102%,93.9%,82.4%,91.7%,100%,81.2%,89.7%,101%,93.8%,98.5%,94.2%,,100%,97.3%,98.5%
CCN(CC)CCCOc1ccc2c(c1)O/C(=C\c1cccc(OC)c1)C2=O,97.4%,87.1%,73.8%,98.7%,99.8%,87.4%,72.6%,102%,,63.3%,96.2%,90.8%,95.7%,115%,97.7%,91.2%,,94.8%,94.2%
O=C(CCCSc1nc(-c2ccccc2)cc(-c2ccccc2)n1)NO,10.3%,12.3%,-13.9% (active),9.4% (active),0.594% (active),1.69% (active),-15.6% (active),3.58% (active),4.55% (active),1.05% (active),14.9%,5.38% (active),9.78% (active),-18.6% (active),12.6%,-5.33% (active),45.2%,-12.1% (active),
CN(C)Cc1ccc[nH]1,90.4%,70.4%,88.9%,131%,101%,81.8%,76.8%,118%,,102%,136%,95.1%,76.3%,106%,,99.5%,113%,77.9%,109%
CNc1cc(C(=O)O)nc(NC)n1,,95.1%,88.4%,99.2%,99.9%,98.4%,79.7%,100%,101%,107%,103%,101%,92.1%,109%,99.1%,,94.7%,99.4%,97.6%
O=C(C[n+]1ccn(CC(OCc2ccc(Cl)cc2Cl)c2ccc(Cl)cc2Cl)c1)c1ccc(F)cc1 (stereo not given),-77.8% (active),-93.5% (active),84.1%,-46.1% (active),26.5%,79.7%,-12.3% (active),-12.1% (active),-19.9% (active),-52.9% (active),-46.3% (active),-90.5% (active),-93.4% (active),26.3%,,-93% (active),-57.1% (active),103%,-96.2% (active)
CO[C@H]1CC[C@@]2(C)C(=CC[C@H]3[C@@H]4C[C@H](O)C[C@@]4(C)CC[C@@H]32)C1,,64.8%,66.1%,58.9%,69.6%,42.8%,55.8%,19.3%,33.5%,14.1%,54.5%,82.5%,102%,39.1%,53.8%,28.7%,60.8%,39.1%,
